Measured values reported in PubChem BioAssay AID1625 (Sanford-Burnham Center for Chemical Genomics, 2009).
About 570 (0.3%) of roughly 190,000 compounds were called active.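 The calls were made as follows: active = z-score above 3 at 5 µM with at least 500 cells counted in the well; inconclusive = wells under 500 cells, flagged as cytotoxic or low count; inactive = the rest.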 This excerpt belongs to a sample that is enriched for actives.

assay: up-regulation of insulin promoter-GFP reporter – imaging, high-content screening, mouse beta cells (AID 1625); conditions: MIN6 insulin promoter-GFP reporter, at 5 µM; cell count: measured here: cytotoxicity, nuclei count; z-score: stronger effect = higher value;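 as to cell count: total cells summed across four imaged fields per well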

Q: Which results are given for `CCOC(=O)CSc1nc2c(sc(=S)n2CCc2ccccc2)c(=O)n1Cc1ccco1`?
A: cell count: 1440 cells; z-score: -0.59 (inactive)

Q: Which results are given for `COc1ccccc1Nc1nc(N)nc(CSC(=S)N2CCOCC2)n1`?
A: cell count: 1080 cells; z-score: -0.34 (inactive)

Q: Which cell count does the source give for `O=C(NCCc1csc(-c2ccccc2)n1)c1ccccc1F` here?
A: 879 cells

Q: And the z-score?
A: 4.15 (active)

Q: Which results are given for `CC(=O)c1ccc(-c2ccc(Cn3c(C)nc4cc(N)c(C)nc43)cc2)cc1`?
A: cell count: 1520 cells; z-score: 0.28 (inactive)

Q: What does the source list for `Cc1cc(C)c(NC(=O)CN2C(=O)NC(Cc3ccccc3)C2=O)c(C)c1` (stereo unspecified)?
A: cell count: 1480 cells; z-score: 0.2 (inactive)

Q: Which results are given for `O=C(Cc1ccccc1)N1N=C(c2ccncc2)CC1(O)C(F)(F)F` (stereo unspecified)?
A: cell count: 1110 cells; z-score: -0.48 (inactive)

Q: For `CN(C)S(=O)(=O)c1cccc(-c2nn(-c3ccccc3)cc2/C=C2\SC(=S)N(CC(=O)O)C2=O)c1`, which cell count is on record?
A: 1060 cells

Q: What about the z-score of the same compound?
A: -0.06 (inactive)

Q: With `NS(=O)(=O)c1ccc(NC(=O)COC(=O)c2cc3ccccc3oc2=O)cc1` as the compound, how does the cell count read?
A: 1430 cells

Q: And the z-score?
A: 0.45 (inactive)

Q: With `Cc1ccc(-n2[nH]c(C)c(/C=N/NC(=O)c3cccc([N+](=O)[O-])c3)c2=O)cc1C` as the compound, how does the cell count read?
A: 1370 cells

Q: And the z-score?
A: 0.35 (inactive)

Q: With `O=C(CCn1nnc2ccccc2c1=O)N[C@@H](Cc1c[nH]c2ccccc12)C(=O)O` as the compound, how does the cell count read?
A: 1030 cells

Q: What about the z-score of the same compound?
A: 0.15 (inactive)

Q: With `Cc1cc(C(=O)N/N=C/c2ccc(N3CCOCC3)cc2)c(C)o1` as the compound, how does the cell count read?
A: 987 cells

Q: And the z-score?
A: 0.32 (inactive)

Q: Which results are given for `Cc1ccc(CNC(=O)C2CC(=O)N(C3CCCCCCC3)C2)cc1` (stereo unspecified)?
A: cell count: 1550 cells; z-score: -0.31 (inactive)

Q: With `CCn1c(Cc2cccs2)nnc1SCC(=O)c1ccc(C)cc1` as the compound, how does the cell count read?
A: 827 cells

Q: And the z-score?
A: -1.87 (inactive)

Q: What does the source list for `CCOC(=O)c1ccc(S(=O)(=O)N(CCO)Cc2cc3cc(OC)c(OC)cc3[nH]c2=O)cc1`?
A: cell count: 1080 cells; z-score: -0.14 (inactive)

Q: Which cell count does the source give for `Nc1nc(O)c(CC(=O)O)s1` here?
A: 1490 cells

Q: And the z-score?
A: -0.64 (inactive)

Q: For `C=CCC(Nc1ccccc1)c1cccc(OC)c1OC` (stereo unspecified), which cell count is on record?
A: 1080 cells

Q: What about the z-score of the same compound?
A: -0.62 (inactive)

Q: Which results are given for `CC12CN(NC(=O)c3ccc(Cl)cc3)C3(C#N)CC1CCC23C` (stereo unspecified)?
A: cell count: 1610 cells; z-score: -0.1 (inactive)

Q: Which cell count does the source give for `Cc1cccc(N(C)C(=O)c2cc3c(=O)[nH]c4ccc(C)cc4c3s2)c1` here?
A: 642 cells

Q: And the z-score?
A: -0.64 (inactive)

Q: What does the source list for `CC1(C)CC(=O)C(C=NCCC2=CCCCC2)=C(O)C1`?
A: cell count: 1030 cells; z-score: 0.42 (inactive)

Q: With `CCCCCOC(=O)C1=C(C)Nc2nnnn2C1c1ccc(OC)c(OC)c1OC` (stereo unspecified) as the compound, how does the cell count read?
A: 1410 cells

Q: What about the z-score of the same compound?
A: 3.26 (active)

Q: What does the source list for `O=C(CC1Nc2ccccc2NC1=O)Nc1ccccc1NC(=O)CC1Nc2ccccc2NC1=O` (stereo unspecified)?
A: cell count: 1140 cells; z-score: 0.1 (inactive)

Q: Which results are given for `Cn1c(SCC(=O)c2ccc(F)cc2)nnc1-c1ccccn1`?
A: cell count: 1430 cells; z-score: -0.19 (inactive)

Q: With `CCOC(=O)C1CCN(C(=O)Nc2ccc(C)c(Cl)c2)CC1` as the compound, how does the cell count read?
A: 1020 cells

Q: And the z-score?
A: -0.22 (inactive)

Q: With `Cc1ccc(C(=O)NC(=S)Nc2ccc(N3CCOCC3)cc2)cc1` as the compound, how does the cell count read?
A: 1440 cells

Q: What about the z-score of the same compound?
A: -0.06 (inactive)

Q: Which cell count does the source give for `Cc1cc(/C=N/n2cnnc2)c(C)n1-c1cccc(C(=O)O)c1` here?
A: 1240 cells

Q: What about the z-score of the same compound?
A: 4.18 (active)

Q: Which cell count does the source give for `Cc1nc2ccccc2nc1N/N=C/c1ccc(O)cc1O` here?
A: 1210 cells

Q: And the z-score?
A: -3.3 (inactive)

Q: Which results are given for `CC(C)N1CCC(NC(=O)Nc2ccccc2)CC1`?
A: cell count: 1410 cells; z-score: -0.24 (inactive)

Q: With `O=C(NNC(=S)NC(=O)c1cn(-c2ccccc2)nc1-c1ccccc1)c1ccncc1` as the compound, how does the cell count read?
A: 1140 cells

Q: And the z-score?
A: -0.61 (inactive)

Q: Which results are given for `CC1=C(C(N)=O)C(c2sccc2C)n2nnnc2N1` (stereo unspecified)?
A: cell count: 787 cells; z-score: 1.11 (inactive)

Q: With `CCOc1ccc(NC(=S)N2CCCCCC2)cc1` as the compound, how does the cell count read?
A: 1240 cells

Q: And the z-score?
A: -0.11 (inactive)

Q: Which results are given for `CCn1c2ccccc2c2cc(NC(=O)Nc3ccc([N+](=O)[O-])cc3C)ccc21`?
A: cell count: 1070 cells; z-score: -0.69 (inactive)

Q: With `C/C(=N\Nc1cccc(C(=O)O)c1)c1ccc2c(c1)Nc1ccccc1S2` as the compound, how does the cell count read?
A: 1020 cells

Q: And the z-score?
A: -0.12 (inactive)

Q: With `CCN(CC)c1ccc(C(=O)N/N=C/c2ccc(N3CCOCC3)cc2)cc1` as the compound, how does the cell count read?
A: 1830 cells

Q: What about the z-score of the same compound?
A: 3.38 (active)

Q: What does the source list for `COc1ccc(OC)c(-c2c(=O)n(OCc3ccccc3Br)c3ccccc3[n+]2[O-])c1`?
A: cell count: 1330 cells; z-score: -0.44 (inactive)

Q: For `O=C(CNC(=O)c1ccco1)OCC(=O)c1ccccc1`, which cell count is on record?
A: 1220 cells

Q: What about the z-score of the same compound?
A: 4.35 (active)

Q: With `Cc1ccc(SC(C)C(=O)NCc2ccc(F)cc2)cc1` (stereo unspecified) as the compound, how does the cell count read?
A: 1600 cells

Q: What about the z-score of the same compound?
A: 0.03 (inactive)

Q: For `NS(=O)(=O)c1cccc(NC(=O)CSc2nc3ccccc3n2-c2ccccc2)c1`, which cell count is on record?
A: 1570 cells

Q: And the z-score?
A: -0.28 (inactive)

Q: Which results are given for `C1=C(N2CCOCC2)/C(=C/c2nc3ccccc3[nH]2)CC1`?
A: cell count: 905 cells; z-score: 3.43 (active)

Q: Which cell count does the source give for `Fc1ccc(/C=N/Nc2nc(-c3cccnc3)nc3ccccc23)cc1` here?
A: 1030 cells

Q: And the z-score?
A: -0.09 (inactive)

Q: With `O=c1c(-c2ccc(Cl)cc2)[n+]([O-])c2ccccc2n1OCc1nc2ccccc2[nH]1` as the compound, how does the cell count read?
A: 1200 cells

Q: What about the z-score of the same compound?
A: -1.15 (inactive)

Q: Which cell count does the source give for `CCOc1cccc(SCc2noc(C(=O)NC(C)C)c2C(=O)O)c1` here?
A: 1590 cells

Q: And the z-score?
A: -0.64 (inactive)

Q: With `CCOC(=O)C1=C(N)N2C(=O)C(C)SC2=C(C(=O)OCC)C1c1cc(OC)c(OC)c(OC)c1` (stereo unspecified) as the compound, how does the cell count read?
A: 1120 cells

Q: And the z-score?
A: -0.67 (inactive)

Q: With `N/C(=N/O)c1cccn1Cc1ccccc1[N+](=O)[O-]` as the compound, how does the cell count read?
A: 1470 cells

Q: And the z-score?
A: 0.02 (inactive)

Q: What does the source list for `CCOC(=O)C1=NN(c2ccc(Cl)cc2)/C(=C/C2=NCCc3cc(OC)c(OC)cc32)S1`?
A: cell count: 1380 cells; z-score: 0.35 (inactive)

Q: Which cell count does the source give for `COCc1cc(=O)oc2cc(NS(=O)(=O)c3ccc(C)cc3)ccc12` here?
A: 1024 cells

Q: And the z-score?
A: 0.12 (inactive)

Q: For `CCCCN(CCCC)CC(O)Cn1c2ccccc2c(=O)c2ccccc21` (stereo unspecified), which cell count is on record?
A: 1110 cells

Q: And the z-score?
A: -0.27 (inactive)

Q: For `O=C(CNC(=O)c1ccccc1)NCC(=O)OCC(=O)c1ccccc1`, which cell count is on record?
A: 1240 cells

Q: And the z-score?
A: -0.32 (inactive)

Q: For `CCN(CC(=O)Nc1cccc(S(N)(=O)=O)c1)Cc1nc2ccccc2c(=O)[nH]1`, which cell count is on record?
A: 1090 cells

Q: And the z-score?
A: 0.21 (inactive)

Q: What does the source list for `COc1ccc([N+](=O)[O-])cc1N(CC(O)CN(CC(C)C)CC(C)C)S(=O)(=O)c1ccc(C)cc1` (stereo unspecified)?
A: cell count: 984 cells; z-score: 0.3 (inactive)

Q: With `Oc1ccc(/C=N/Nc2nc(-c3ccccc3F)nc3ccccc23)c(O)c1` as the compound, how does the cell count read?
A: 1070 cells

Q: And the z-score?
A: 3.69 (active)

Q: What does the source list for `CCC(C)N(C)C1CCN(C(=S)Nc2ccc(OC)cc2)CC1` (stereo unspecified)?
A: cell count: 1120 cells; z-score: 0.62 (inactive)

Q: For `O=C1CC(c2ccccc2)CC(O)=C1C=NCCN1CCOCC1` (stereo unspecified), which cell count is on record?
A: 1300 cells

Q: What about the z-score of the same compound?
A: -0.21 (inactive)

Q: With `CN(CCCNC(=O)CN1C(=O)CC(C)(C)S(=O)(=O)c2ccccc21)C1CCCCC1` as the compound, how does the cell count read?
A: 1010 cells

Q: And the z-score?
A: 3.03 (active)
